The target of test [1] is T1, Serine/threonine-protein kinase BRSK1 (Homo sapiens) (UniProt Q8TDC3).
T1 sequence (whole entry): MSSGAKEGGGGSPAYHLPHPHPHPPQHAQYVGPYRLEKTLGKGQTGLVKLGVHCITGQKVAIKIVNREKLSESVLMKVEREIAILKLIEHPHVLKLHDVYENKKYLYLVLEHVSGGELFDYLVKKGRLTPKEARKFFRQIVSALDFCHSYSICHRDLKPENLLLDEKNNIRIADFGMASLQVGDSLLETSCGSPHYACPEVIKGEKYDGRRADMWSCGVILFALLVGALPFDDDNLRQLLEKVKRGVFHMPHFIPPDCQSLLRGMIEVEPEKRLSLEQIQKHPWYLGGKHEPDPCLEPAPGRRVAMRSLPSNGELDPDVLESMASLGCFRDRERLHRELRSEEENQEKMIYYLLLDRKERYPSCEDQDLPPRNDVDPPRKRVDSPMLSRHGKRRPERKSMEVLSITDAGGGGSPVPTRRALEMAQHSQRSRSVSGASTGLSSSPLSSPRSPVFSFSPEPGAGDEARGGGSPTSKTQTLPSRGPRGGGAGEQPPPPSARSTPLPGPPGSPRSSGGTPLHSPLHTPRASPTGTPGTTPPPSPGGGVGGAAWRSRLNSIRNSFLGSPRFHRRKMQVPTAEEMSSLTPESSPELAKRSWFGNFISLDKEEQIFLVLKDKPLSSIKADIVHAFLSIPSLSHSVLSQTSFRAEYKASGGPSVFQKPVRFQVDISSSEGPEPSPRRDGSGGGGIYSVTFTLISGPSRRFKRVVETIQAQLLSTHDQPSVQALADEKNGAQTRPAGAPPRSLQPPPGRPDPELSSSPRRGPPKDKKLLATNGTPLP
The conditions noted are these: at 1 µM.

Test [2] addresses T1, Serine/threonine-protein kinase BRSK1 (Homo sapiens). Conditions: at 10 µM.
Test [3] addresses T2, Serine/threonine-protein kinase BRSK2 (Homo sapiens) (UniProt Q8IWQ3).
T2 sequence (whole entry): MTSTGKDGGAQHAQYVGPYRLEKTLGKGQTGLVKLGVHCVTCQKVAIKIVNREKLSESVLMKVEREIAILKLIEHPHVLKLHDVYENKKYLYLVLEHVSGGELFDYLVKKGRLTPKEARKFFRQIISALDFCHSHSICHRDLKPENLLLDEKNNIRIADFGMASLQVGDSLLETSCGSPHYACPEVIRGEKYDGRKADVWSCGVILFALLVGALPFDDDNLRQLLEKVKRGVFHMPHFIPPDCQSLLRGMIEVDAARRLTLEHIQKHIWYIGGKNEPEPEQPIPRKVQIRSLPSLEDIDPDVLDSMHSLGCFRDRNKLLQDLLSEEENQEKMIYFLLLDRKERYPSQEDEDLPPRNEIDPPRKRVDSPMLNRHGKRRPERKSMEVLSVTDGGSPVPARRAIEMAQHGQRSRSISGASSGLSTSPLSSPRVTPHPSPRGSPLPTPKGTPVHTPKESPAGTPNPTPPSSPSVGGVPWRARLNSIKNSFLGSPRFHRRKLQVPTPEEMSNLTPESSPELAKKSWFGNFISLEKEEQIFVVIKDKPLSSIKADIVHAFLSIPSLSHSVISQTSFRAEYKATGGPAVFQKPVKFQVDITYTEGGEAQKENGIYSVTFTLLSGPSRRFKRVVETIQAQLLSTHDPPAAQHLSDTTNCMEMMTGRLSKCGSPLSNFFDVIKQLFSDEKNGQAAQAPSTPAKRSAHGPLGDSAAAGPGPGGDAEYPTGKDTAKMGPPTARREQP
Conditions: at 1 µM.

The target in test [4] is T2, Serine/threonine-protein kinase BRSK2 (Homo sapiens). Conditions: at 10 µM.
Test [5] concerns the target T3, Cyclin-dependent kinase 1/cyclin B1 (Homo sapiens) (UniProt P06493+P14635). Conditions: at 1 µM.
Test [6] has as its target T3, Cyclin-dependent kinase 1/cyclin B1 (Homo sapiens). The conditions noted are these: at 10 µM.
The target of test [7] is T4, Cyclin-dependent kinase 2/cyclin A (Homo sapiens) (UniProt P24941+P20248+P78396). The conditions noted are these: at 1 µM.
The target in test [8] is T4, Cyclin-dependent kinase 2/cyclin A (Homo sapiens). The conditions noted are these: at 10 µM.
Test [9] addresses T5, Cyclin-dependent kinase 2/cyclin E (Homo sapiens) (UniProt P24864+P24941+O96020). The conditions noted are these: at 1 µM.
The target of test [10] is T5, Cyclin-dependent kinase 2/cyclin E (Homo sapiens). The conditions noted are these: at 10 µM.
Test [11] has as its target T6, CDK3/cyclin E (Homo sapiens) (UniProt P24864+O96020+Q00526). The conditions noted are these: at 1 µM.
The target in test [12] is T6, CDK3/cyclin E (Homo sapiens). The conditions noted are these: at 10 µM.
The target of test [13] is T7, Cyclin-dependent kinase 5/CDK5 activator 1 (Homo sapiens) (UniProt Q00535+Q15078). The conditions noted are these: at 1 µM.
T7 sequence (Q00535 whole entry): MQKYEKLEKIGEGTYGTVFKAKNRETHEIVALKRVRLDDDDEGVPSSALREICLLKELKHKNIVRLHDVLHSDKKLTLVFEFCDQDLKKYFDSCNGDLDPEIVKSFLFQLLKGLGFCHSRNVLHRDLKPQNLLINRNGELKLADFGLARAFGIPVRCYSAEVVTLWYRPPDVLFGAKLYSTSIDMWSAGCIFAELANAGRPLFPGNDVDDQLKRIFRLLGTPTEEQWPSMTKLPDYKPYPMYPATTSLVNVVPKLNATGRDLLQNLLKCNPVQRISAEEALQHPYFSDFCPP
T7 sequence (Q15078 99-307 partner limits assumed): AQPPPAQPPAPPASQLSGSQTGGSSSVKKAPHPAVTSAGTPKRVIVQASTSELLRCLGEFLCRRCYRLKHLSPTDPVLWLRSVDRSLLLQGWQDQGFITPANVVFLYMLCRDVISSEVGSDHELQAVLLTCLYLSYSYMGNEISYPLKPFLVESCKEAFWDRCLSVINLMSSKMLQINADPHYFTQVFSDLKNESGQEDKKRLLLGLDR
Test [14] has as its target T7, Cyclin-dependent kinase 5/CDK5 activator 1 (Homo sapiens). Conditions: at 10 µM.
For test [15] the target is unchanged. The conditions noted are these: at 1 µM. This is another data set of the same source.
Test [16] has the same target. The conditions noted are these: at 10 µM. This is another data set of the same source.
The target in test [17] is T8, CDK6/cyclin D3 (Homo sapiens) (UniProt P30281+Q00534). The conditions noted are these: at 1 µM.
The target of test [18] is T8, CDK6/cyclin D3 (Homo sapiens). The conditions noted are these: at 10 µM.
The target in test [19] is T9, Cyclin-dependent kinase 7/ cyclin H (Homo sapiens) (UniProt P51946+P50613). Conditions: at 1 µM.
Test [20] deals with T9, Cyclin-dependent kinase 7/ cyclin H (Homo sapiens). Conditions: at 10 µM.

T6 sequence (O96020 whole entry, looked up): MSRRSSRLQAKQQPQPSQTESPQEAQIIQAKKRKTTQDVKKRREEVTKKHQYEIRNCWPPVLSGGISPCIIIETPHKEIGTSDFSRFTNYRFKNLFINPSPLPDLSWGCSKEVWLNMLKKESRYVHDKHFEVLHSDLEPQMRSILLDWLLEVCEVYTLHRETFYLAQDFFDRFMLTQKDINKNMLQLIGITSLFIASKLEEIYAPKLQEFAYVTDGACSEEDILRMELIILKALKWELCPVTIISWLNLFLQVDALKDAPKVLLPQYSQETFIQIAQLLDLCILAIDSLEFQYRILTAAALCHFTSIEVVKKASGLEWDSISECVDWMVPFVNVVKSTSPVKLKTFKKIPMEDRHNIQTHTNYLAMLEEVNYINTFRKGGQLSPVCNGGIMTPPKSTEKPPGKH
T6 sequence (P24864 whole entry, looked up): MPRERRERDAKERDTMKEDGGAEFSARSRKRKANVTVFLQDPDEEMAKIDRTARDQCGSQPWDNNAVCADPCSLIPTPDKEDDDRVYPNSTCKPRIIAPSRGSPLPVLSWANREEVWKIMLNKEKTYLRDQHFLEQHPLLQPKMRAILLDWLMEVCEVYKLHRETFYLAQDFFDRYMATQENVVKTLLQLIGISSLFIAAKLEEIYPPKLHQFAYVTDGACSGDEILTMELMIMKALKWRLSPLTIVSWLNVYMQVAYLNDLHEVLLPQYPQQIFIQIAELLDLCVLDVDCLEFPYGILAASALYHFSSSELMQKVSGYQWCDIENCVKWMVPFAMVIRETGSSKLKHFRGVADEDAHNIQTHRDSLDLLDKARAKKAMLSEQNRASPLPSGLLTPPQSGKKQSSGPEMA
T6 sequence (Q00526 whole entry, looked up): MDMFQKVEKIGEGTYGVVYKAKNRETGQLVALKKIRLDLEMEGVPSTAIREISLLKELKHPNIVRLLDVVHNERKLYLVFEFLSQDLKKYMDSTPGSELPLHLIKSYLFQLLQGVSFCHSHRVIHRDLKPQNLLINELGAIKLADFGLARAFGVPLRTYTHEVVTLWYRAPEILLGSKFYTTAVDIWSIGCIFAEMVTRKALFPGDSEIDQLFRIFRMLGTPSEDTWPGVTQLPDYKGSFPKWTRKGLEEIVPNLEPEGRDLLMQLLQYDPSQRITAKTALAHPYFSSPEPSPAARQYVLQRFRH
T3 sequence (P06493 whole entry, looked up): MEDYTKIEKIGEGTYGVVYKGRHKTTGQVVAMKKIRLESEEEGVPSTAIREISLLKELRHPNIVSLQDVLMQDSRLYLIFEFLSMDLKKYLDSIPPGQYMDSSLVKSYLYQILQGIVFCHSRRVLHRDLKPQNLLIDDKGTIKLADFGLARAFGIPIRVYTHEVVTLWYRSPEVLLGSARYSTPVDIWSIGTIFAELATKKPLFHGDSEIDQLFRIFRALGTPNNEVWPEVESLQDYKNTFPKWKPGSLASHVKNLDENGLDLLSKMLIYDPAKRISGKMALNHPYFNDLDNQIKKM
T3 sequence (P14635 whole entry, looked up): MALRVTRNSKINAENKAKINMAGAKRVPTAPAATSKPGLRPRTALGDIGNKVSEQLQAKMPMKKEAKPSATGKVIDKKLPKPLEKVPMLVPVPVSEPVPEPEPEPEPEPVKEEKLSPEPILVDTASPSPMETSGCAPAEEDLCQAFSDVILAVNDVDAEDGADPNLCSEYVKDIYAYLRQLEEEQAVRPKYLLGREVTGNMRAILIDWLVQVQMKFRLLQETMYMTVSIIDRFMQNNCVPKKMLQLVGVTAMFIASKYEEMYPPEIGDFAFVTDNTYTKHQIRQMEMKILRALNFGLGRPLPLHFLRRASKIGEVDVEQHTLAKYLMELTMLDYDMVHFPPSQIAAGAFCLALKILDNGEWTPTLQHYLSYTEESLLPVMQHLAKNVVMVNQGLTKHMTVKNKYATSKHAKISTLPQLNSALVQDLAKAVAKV

Turning to `O=C1NC(=O)c2cc(Nc3ccc(F)cc3)c(Nc3ccc(F)cc3)cc21`, the residual activity in [1] is 48%; in test [2], 56%; in test [3], 107%; in test [4], 92%; in test [5], 111%; in [6], 90%. In addition, the residual activity came to 129% in test [7]; 79% in [8]; 98% in test [9]; 69% in test [10]; 86% in [11]; 66% in test [12]. Further, the residual activity worked out at 112% in test [13]; 49% in [14]; 81% in test [15]; 60% in test [16]; 98% in [17]; 86% in test [18]. Also, the residual activity in test [19] is 78%; in test [20], 112%.
Regarding `COc1cc2ncnc(N3CCN(C(=O)Nc4ccc(Oc5ccccc5)cc4)CC3)c2cc1OC`, the residual activity in test [1] came out at 79%; in test [2], 91%; in test [3], 113%; in [4], 126%; in test [5], 119%; in test [6] it was 109%. Moreover, the residual activity is 117% in [7]; 92% in test [8]; 98% in [9]; 96% in test [10]; 79% in test [11]; 75% in test [12]. Also, the residual activity in test [13] stood at 95%; in [14], 55%; in test [15], 108%; in test [16], 75%; in test [17] it was 82%; in test [18], 86%. Further, the results for the residual activity in test [19] and in test [20] were 90% and 93%, respectively.
Take `CO[C@H]1C[C@@H]2CC[C@@H](C)[C@@](O)(O2)C(=O)C(=O)N2CCCC[C@H]2C(=O)O[C@H]([C@H](C)C[C@@H]2CC[C@@H](O)[C@H](OC)C2)CC(=O)[C@H](C)/C=C(\C)[C@@H](O)[C@@H](OC)C(=O)[C@H](C)C[C@H](C)/C=C/C=C/C=C/1C`: the residual activity in [1] amounted to 70%; in [2], 68%; in test [3] it was 97%; in test [4] it was 139%; in [5], 120%; in test [6], 108%. The residual activity in test [7] worked out at 129%; in test [8], 113%; in [9] it was 105%; in [10], 96%; in [11], 90%; in test [12], 86%. Moreover, the residual activity in test [13] worked out at 90%; in test [14], 92%; in test [15], 78%; in test [16], 100%; in test [17], 88%; in [18] it was 89%. The residual activity stood at 88% in test [19] and 94% in [20].
For `O=C(Nc1cccc(Nc2cc(Nc3cccc(C(F)(F)F)c3)ncn2)c1)C1CC1`, the residual activity was found to be 67% in test [1]; 29% in test [2]; 83% in [3]; 47% in test [4]; 92% in [5]; 89% in [6]. Moreover, the residual activity in test [7] came out at 120%; in test [8], 71%; in test [9], 99%; in test [10] it was 76%; in test [11], 100%; in test [12] it was 77%. The residual activity in test [13] came to 89%; in test [14], 63%; in test [15], 101%; in test [16], 57%; in test [17] it was 94%; in test [18], 69%. The residual activity in [19] is 88%; in test [20] it was 80%.
As for `CCC(=O)Nc1ccc2ncnc(Nc3cccc(Br)c3)c2c1`, the residual activity came out at 55% in test [1]; 17% in [2]; 97% in test [3]; 63% in [4]; 114% in test [5]; 107% in [6]. Besides, the residual activity in test [7] turned out to be 135%; in test [8], 101%; in test [9], 106%; in [10] it was 104%; in test [11], 101%; in [12], 78%. Further, the residual activity in [13] was 102%; in [14] it was 113%; in [15], 79%; in test [16] it was 101%; in test [17], 84%; in test [18], 81%. Moreover, the values for the residual activity in test [19] and in [20] were 86% and 95%, respectively.
On to `Oc1ccc(-c2nc(-c3ccc(F)cc3)c(-c3ccncc3)[nH]2)cc1`, for which the residual activity was 102% in test [1]; 63% in test [2]; 124% in test [3]; 90% in test [4]; 101% in test [5]; 92% in test [6]. In addition, the residual activity in test [7] was determined as 95%; in test [8] it was 88%; in test [9] it was 108%; in [10], 91%; in test [11] it was 109%; in test [12] it was 93%. Further, the residual activity worked out at 105% in [13]; 91% in test [14]; 127% in [15]; 99% in test [16]; 123% in test [17]; 109% in [18]. For the same compound, the residual activity in test [19] stood at 104%; in test [20] it was 102%.
Turning to `Cc1ccc(S(=O)(=O)/C=C/C#N)cc1`, the residual activity is 83% in test [1]; 99% in test [2]; 113% in [3]; 77% in test [4]; 106% in test [5]; 102% in [6]. Moreover, the residual activity in test [7] was determined as 124%; in [8], 91%; in test [9], 91%; in test [10], 105%; in test [11], 93%; in test [12] it was 96%. Moreover, the residual activity in test [13] came to 102%; in test [14] it was 101%; in test [15], 100%; in test [16] it was 80%; in [17], 95%; in [18], 93%. For the same compound, the residual activity amounted to 101% in test [19] and 90% in test [20].
